Here are results for 8 compounds from PubChem BioAssay (NCI).

Molecules are shown by their SMILES. This is part of a sample that, as a whole, favours compounds with a hit. Of some 83,000 tested, about 20% had one in any assay.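 96-well plates, one dose, 48 hours. Percent growth reported; active if below 10.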 Values without a mark were called inactive. The source made the active and inactive calls.

Common to all, as to experiment: NCI-60 one-dose screen, 48 h (100 = growth as untreated, 0 = no growth, -100 = all killed)
One assay concerns HCT-15 colon. The note with it: 10 µM unless noted.
The subject of another assay is HT29 colon. The note with it: 10 µM unless noted.
For another assay, the system named is SNB-75 CNS. Conditions: 10 µM unless noted.
Another assay concerns SNB-19 CNS. Conditions: 10 µM unless noted.
The test system of a further assay is U251 CNS. Conditions: 10 µM unless noted.
The subject of another assay is PC-3 prostate. The note with it: 10 µM unless noted.
Another assay has as its system SK-MEL-5 melanoma. Conditions: 10 µM unless noted.
The next assay has as its system UACC-62 melanoma. The note with it: 10 µM unless noted.
The next assay has as its system LOX IMVI melanoma. Conditions: 10 µM.
The subject of a further assay is SK-MEL-28 melanoma. Conditions: 10 µM unless noted.
The next assay has as its system SK-MEL-2 melanoma. The note with it: 10 µM unless noted.
The next assay has as its system EKVX NSCLC. Conditions: 10 µM unless noted.
The test system of the next assay is SN12C renal. The note with it: 10 µM unless noted.
In another assay the test system is UO-31 renal. Conditions: 10 µM unless noted.
Another assay has as its system TK-10 renal. Conditions: 10 µM unless noted.
The test system of a further assay is ACHN renal. Conditions: 10 µM unless noted.
The test system of a further assay is CAKI-1 renal. The note with it: 10 µM unless noted.
The next assay deals with A498 renal. Conditions: 10 µM unless noted.
Another assay has as its system CCRF-CEM leukemia. Conditions: 10 µM unless noted.
The subject of another assay is MOLT-4 leukemia. The note with it: 10 µM unless noted.

With `O=c1nc(Nc2cccc(Cl)c2)oc2cc(Cl)oc(=O)c12`, the growth with HCT-15 colon was 83.4%; in the assay with HT29 colon, 85.5%; in the assay on SNB-75 CNS it was 67.2%; in the assay on SNB-19 CNS, 94.3%; in the assay on U251 CNS, 79.6%; in the assay on PC-3 prostate, 61.8%. The growth in the assay with SK-MEL-5 melanoma is 106%; in the assay with UACC-62 melanoma, 78.7%; in the assay on LOX IMVI melanoma, 73.5%; in the assay with SK-MEL-28 melanoma it was 85.5%; with SK-MEL-2 melanoma it was -14.9% (active); with EKVX NSCLC, 116%. Further, the growth was 86.1% in the assay on SN12C renal; 47.9% in the assay with UO-31 renal; 98.1% with TK-10 renal; 81.3% with ACHN renal; 79.6% with CAKI-1 renal; 103% in the assay on A498 renal. Moreover, the growth in the assay with CCRF-CEM leukemia was 56.7%; in the assay with MOLT-4 leukemia it was 21.5%.
For the compound `CC(=O)NNC(=S)/N=C\C(C(=O)c1ccccc1)=C(/O)c1ccccc1`, the growth in the assay on HCT-15 colon was 98.7%; with HT29 colon it was 93.8%; in the assay on SNB-75 CNS, 86.3%; in the assay with SNB-19 CNS, 105%; with U251 CNS, 99.5%; in the assay on PC-3 prostate, 93%. The growth was 101% in the assay with SK-MEL-5 melanoma; 101% in the assay with UACC-62 melanoma; 94% in the assay on LOX IMVI melanoma; 106% with SK-MEL-28 melanoma; 110% with SK-MEL-2 melanoma; 99.4% in the assay on EKVX NSCLC. In addition, the growth in the assay on SN12C renal was 107%; in the assay on UO-31 renal it was 79.8%; with TK-10 renal, 130%; with ACHN renal it was 99.5%; in the assay on CAKI-1 renal, 98.3%; with A498 renal, 105%. Also, the growth in the assay with CCRF-CEM leukemia was 102%; with MOLT-4 leukemia, 93%.
For `CC(=O)NNC(=S)N/C=C/c1c(C)ccc([N+](=O)[O-])c1[N+](=O)[O-]`, the growth in the assay on HCT-15 colon is 96.5%; in the assay with HT29 colon, 105%; with SNB-75 CNS, 88.5%; in the assay on SNB-19 CNS, 113%; in the assay with U251 CNS, 112%; with PC-3 prostate it was 97.2%. For the same compound, the growth in the assay with SK-MEL-5 melanoma was 105%; in the assay on UACC-62 melanoma, 98.5%; in the assay with LOX IMVI melanoma it was 96%; in the assay on SK-MEL-28 melanoma it was 101%; in the assay on SK-MEL-2 melanoma, 92.3%; in the assay with EKVX NSCLC, 99.3%. Besides, the growth in the assay on SN12C renal was 96.2%; with UO-31 renal, 92%; in the assay with TK-10 renal it was 118%; with ACHN renal it was 98.1%; with CAKI-1 renal it was 98.8%; in the assay with A498 renal, 105%. For the same compound, the growth in the assay with CCRF-CEM leukemia is 99.9%; with MOLT-4 leukemia, 95.5%.
With `OC1Cc2ccccc2C1`, the growth in the assay on HCT-15 colon was 93.3%; in the assay with HT29 colon, 100%; in the assay on SNB-75 CNS, 93.6%; in the assay on SNB-19 CNS, 100%; in the assay on U251 CNS, 105%; in the assay on PC-3 prostate it was 95.4%. The growth in the assay on SK-MEL-5 melanoma is 101%; with UACC-62 melanoma, 95.6%; in the assay on LOX IMVI melanoma, 93.3%; with SK-MEL-28 melanoma it was 102%; in the assay on SK-MEL-2 melanoma, 107%; in the assay on EKVX NSCLC it was 99.9%. Also, the growth in the assay with SN12C renal is 104%; in the assay on UO-31 renal it was 97.5%; with TK-10 renal it was 95.9%; in the assay on ACHN renal it was 98.3%; with CAKI-1 renal it was 103%; with A498 renal, 82.9%. Also, the growth in the assay on CCRF-CEM leukemia is 98.1%; with MOLT-4 leukemia it was 98.9%.
As for `COC(c1ccc2c(c1)OCO2)C(C)Br` (stereo not drawn), the growth in the assay with HCT-15 colon was 103%; in the assay with HT29 colon, 88.8%; with SNB-75 CNS, 76.6%; with SNB-19 CNS, 101%; in the assay with U251 CNS, 96.9%; in the assay on PC-3 prostate, 69.3%. The growth was 104% in the assay with SK-MEL-5 melanoma; 94.6% with UACC-62 melanoma; 92.3% with LOX IMVI melanoma; 103% in the assay with SK-MEL-28 melanoma; 101% in the assay with SK-MEL-2 melanoma; 90.3% in the assay with EKVX NSCLC. For the same compound, the growth in the assay with SN12C renal was 100%; in the assay with UO-31 renal, 91.8%; with TK-10 renal, 85.8%; in the assay with ACHN renal, 102%; in the assay with CAKI-1 renal it was 83.7%; in the assay with A498 renal, 95.6%. The growth was 93.3% in the assay with CCRF-CEM leukemia and 91.6% in the assay with MOLT-4 leukemia.
As to `CCCCCCCCCCCCCC/C=C\C(CC(=O)O)C(=O)O` (stereo not drawn), the growth was 107% in the assay on HCT-15 colon; 103% with HT29 colon; 90.1% in the assay on SNB-75 CNS; 103% in the assay on SNB-19 CNS; 107% in the assay with U251 CNS; 96.2% with PC-3 prostate. Also, the growth in the assay with SK-MEL-5 melanoma was 104%; in the assay with UACC-62 melanoma it was 100%; in the assay on LOX IMVI melanoma, 110%; in the assay on SK-MEL-28 melanoma it was 108%; in the assay on SK-MEL-2 melanoma, 110%; with EKVX NSCLC it was 140%. Moreover, the growth with SN12C renal was 100%; with UO-31 renal it was 95.9%; in the assay on TK-10 renal, 111%; in the assay with ACHN renal, 110%; in the assay on CAKI-1 renal, 129%; with A498 renal it was 95.2%. In addition, the growth was 4.62% (active) in the assay with CCRF-CEM leukemia and 115% with MOLT-4 leukemia.
For `Cc1cc(CC(=O)NCCO)n(CCO)c(=O)c1`, the growth is 109% in the assay with HCT-15 colon; 98.3% with HT29 colon; 95.3% with SNB-75 CNS; 103% with SNB-19 CNS; 97.9% in the assay with U251 CNS; 104% in the assay with PC-3 prostate. The growth in the assay with SK-MEL-5 melanoma was 104%; in the assay on UACC-62 melanoma it was 105%; in the assay with LOX IMVI melanoma, 98.8%; in the assay with SK-MEL-28 melanoma, 118%; in the assay on SK-MEL-2 melanoma, 109%; in the assay with EKVX NSCLC, 93.7%. The growth in the assay with SN12C renal was 103%; with UO-31 renal, 94.4%; in the assay on TK-10 renal it was 94.1%; in the assay with ACHN renal it was 106%; in the assay on CAKI-1 renal, 101%; in the assay with A498 renal, 89.4%.
As to `CCC(=O)Oc1ccc2ccccc2c1`, the growth in the assay on HCT-15 colon was 104%; with HT29 colon, 104%; in the assay on SNB-75 CNS, 82.4%; in the assay on SNB-19 CNS, 97.9%; in the assay on U251 CNS, 93.9%; in the assay on PC-3 prostate it was 77%. Moreover, the growth in the assay with SK-MEL-5 melanoma was 91.6%; in the assay with UACC-62 melanoma it was 92.1%; with LOX IMVI melanoma it was 92.2%; in the assay with SK-MEL-28 melanoma, 110%; in the assay on SK-MEL-2 melanoma, 95.2%; in the assay on EKVX NSCLC, 95.7%. The growth in the assay with SN12C renal was 91%; in the assay with UO-31 renal, 71.6%; in the assay with TK-10 renal it was 105%; with ACHN renal it was 98.7%; with CAKI-1 renal, 91.2%; in the assay on A498 renal, 82.7%. For the same compound, the growth was 89.8% with CCRF-CEM leukemia and 99% in the assay with MOLT-4 leukemia.
